Laboratory results published in PubChem BioAssay AID628 (Vanderbilt High Throughput Screening Facility, 2007).
The campaign covered roughly 64,000 compounds. About 2,200 (3.4%) were called active.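 How the source made its calls: active means calcium fluorescence response, raw or row-and-column corrected B-score, differing from the plate sample mean either way at a set confidence level, mostly lower; inactive means the rest.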 The list comes from a sample in which actives are over-represented; it also holds similar structures and randomly drawn compounds.

These compounds were tested against Muscarinic acetylcholine receptor M1 (Rattus norvegicus) (UniProt P08482) (assay: antagonists of rat M1 muscarinic receptor (AID 628)). Details: CHO-M1 cells, Fluo-4 calcium, ACh EC80 antagonist mode; at 10 µM; active compounds read low.
Sequence of Muscarinic acetylcholine receptor M1 (Rattus norvegicus) (P08482 whole entry, looked up): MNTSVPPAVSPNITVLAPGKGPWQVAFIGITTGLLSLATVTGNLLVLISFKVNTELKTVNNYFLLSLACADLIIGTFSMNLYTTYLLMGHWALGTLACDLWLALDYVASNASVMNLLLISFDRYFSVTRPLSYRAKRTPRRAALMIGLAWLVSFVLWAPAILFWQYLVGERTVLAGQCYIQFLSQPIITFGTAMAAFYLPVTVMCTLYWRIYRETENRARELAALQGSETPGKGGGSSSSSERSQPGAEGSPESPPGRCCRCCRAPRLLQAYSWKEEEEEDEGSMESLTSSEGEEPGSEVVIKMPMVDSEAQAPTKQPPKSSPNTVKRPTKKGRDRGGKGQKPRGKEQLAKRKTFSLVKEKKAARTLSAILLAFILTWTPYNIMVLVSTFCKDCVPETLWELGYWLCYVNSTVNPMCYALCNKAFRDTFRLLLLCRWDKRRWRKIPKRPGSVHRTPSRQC

Row | SMILES | B-score
1 | O=c1c2ccccc2nc(-c2ccco2)n1-c1ccc(Br)cn1 | -0.192 (inactive)
2 | Cc1nc2nc(C)c(CCC(=O)N3CCC4(CC3)OCCO4)c(C)n2n1 | 0.0167 (inactive)
3 | CCOC(=O)C1SC2(C(F)(F)C(F)F)CC1(O)c1c(c(OC)c3occc3c1OC)O2 (stereo not given) | -2.3 (active)
4 | CC[N+]1(C)CCCC(OC(=O)C(O)(c2ccccc2)c2ccccc2)C1 (stereo not given) | -11.4 (active)
5 | O=C1NC(=O)C(C/C=C/c2ccccc2)C(=O)N1 | -0.333 (inactive)
6 | CCOC(=O)CC1=C(C(=O)OCC)C2(C(=O)N1)C(C(=O)OC)=C(N)Oc1ccccc12 (stereo not given) | 0.186 (inactive)
7 | CC(C)c1ccc(O)c(CN2CCN(c3ccccc3)CC2)c1 | 0.336 (inactive)
8 | CCC/C(=N\O)c1c[nH]c2ccccc12 | -0.0862 (inactive)
9 | CCN(CC)P(=O)(Oc1cccc(C)c1)N(CC)CC | 0.467 (inactive)
10 | CC(=NCc1ccc2c(c1)OCO2)c1c(O)[nH]c(=O)[nH]c1=O | 0.0855 (inactive)
11 | CCc1nc2ccccc2c(=O)n1-c1cccc(OC)c1 | -0.313 (inactive)
12 | COc1ccc(C2NCc3ccc4c(c3-n3cccc32)OCO4)cc1OC (stereo not given) | -4.39 (active)
13 | Cc1ccc(C)c(NC2=NCCCS2)c1 | -1.64 (inactive)
14 | CNP1(NC)=Nc2nn(-c3ccccc3)c(N)c2C(c2ccccc2)=N1 | 0.00862 (inactive)
15 | CCOC(=O)c1c(N)n(Cc2ccccc2)c2nc3ccccc3nc12 | 0.91 (inactive)
16 | c1ccc(C2NCc3ccccc3-n3cccc32)cc1 (stereo not given) | -0.457 (inactive)
17 | Fc1ccc(N2CCN(Cc3ccc4c(c3)OCO4)CC2)cc1 | -2.36 (active)
18 | CCOC(=O)c1c(C)c(C(=O)N2CCC3(CC2)OCCO3)c(C)n1CC | 0.059 (inactive)
19 | CSC1=NP(=S)(SC)N(C)c2nc3n(c21)CCC3 (stereo not given) | -0.101 (inactive)
20 | COc1ccc(CN2CCN(c3ccccc3F)CC2)c(OC)c1 | -2.11 (active)
21 | CC12CN3CC(C)(CN(C1)C3c1cccs1)C2 (stereo not given) | -0.259 (inactive)
22 | C[N+]12CN3CN(CN(C3)C1)C2 | 0.464 (inactive)
23 | COc1ccccc1N=C1SCCCN1C | 0.926 (inactive)
24 | COc1ccccc1CN1CCN(C(=O)Cc2ccccc2)CC1 | 0.441 (inactive)
25 | COc1ccc(C(=O)CC2C(=O)N(C)C(=O)N(C)C2=O)cc1 | -0.22 (inactive)
